What all share (experiment): NCI-60 one-dose screen, 48 h (100 = growth as untreated, 0 = no growth, -100 = all killed)
For one assay, the system named is NCI-H522 lung. Conditions: 10 µM unless noted.
A further assay deals with COLO 205 colon. Conditions: 10 µM.
For another assay, the system named is K-562 leukemia. Conditions: 10 µM unless noted.
A further assay relates to U251 CNS. Conditions: 10 µM unless noted.
The next assay relates to TK-10 renal. Conditions: 10 µM unless noted.
The test system of the next assay is CAKI-1 renal. Conditions: 10 µM unless noted.
Another assay has as its system CCRF-CEM leukemia. Conditions: 10 µM unless noted.
For another assay, the system named is MOLT-4 leukemia. Conditions: 10 µM.
For the next assay, the system named is SR leukemia. Conditions: 10 µM.
The subject of another assay is SK-OV-3 ovarian. Conditions: 10 µM unless noted.
The test system of another assay is IGROV1 ovarian. Conditions: 10 µM.
For another assay, the system named is HS 578T breast. Conditions: 10 µM unless noted.
For another assay, the system named is SW-620 colon. Conditions: 10 µM unless noted.
Another assay deals with HCT-116 colon. Conditions: 10 µM unless noted.
A further assay deals with HOP-92 NSCLC. Conditions: 10 µM unless noted.
Another assay has as its system LOX IMVI melanoma. Conditions: 10 µM unless noted.
The subject of the next assay is BT-549 breast. Conditions: 10 µM.
The subject of the next assay is EKVX NSCLC. Conditions: 10 µM unless noted.

About 83,000 compounds went through this panel and 20% of them were active in at least one assay; those are over-represented in the sample as a whole.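 A percent growth of 40 corresponds to 60% growth inhibition; 0 means no net growth; -100 means all cells died. Active threshold: below 10.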 Unmarked numbers belong to inactive results. Calls of active or inactive are those of the source.

Take `COc1ccc(OC)c(/C=C(/C)[N+](=O)[O-])c1`: the growth in the assay on NCI-H522 lung was -78.1% (active); with COLO 205 colon, -38.9% (active); in the assay with K-562 leukemia, 4.29% (active); in the assay with U251 CNS it was 26.7%; in the assay on TK-10 renal, -19.1% (active); with CAKI-1 renal, 6.25% (active). The growth in the assay with CCRF-CEM leukemia is -2.22% (active); with MOLT-4 leukemia, 0.523% (active); with SR leukemia, -7.63% (active); in the assay on SK-OV-3 ovarian it was 125%; with IGROV1 ovarian it was -24.8% (active); with HS 578T breast, 70.6%. Further, the growth was -77% (active) with SW-620 colon and -91.4% (active) in the assay with HCT-116 colon.
Turning to `S=P(Nc1ccccc1)(Nc1ccccc1)c1ccccc1`, the growth with HOP-92 NSCLC was 84.1%; in the assay on COLO 205 colon, 146%; in the assay on U251 CNS, 92.1%; with LOX IMVI melanoma, 89.1%; in the assay on CAKI-1 renal it was 71.4%; with CCRF-CEM leukemia it was 95.3%. The growth is 101% in the assay with IGROV1 ovarian; 107% with HS 578T breast; 101% in the assay with BT-549 breast; 103% with SW-620 colon; 81.1% in the assay with HCT-116 colon.
For the compound `CC1COC(=O)C1` (centres undefined), the growth with NCI-H522 lung is 99.4%; in the assay on COLO 205 colon it was 102%; in the assay with LOX IMVI melanoma, 100%; in the assay on TK-10 renal, 100%; with CAKI-1 renal, 96.1%; with CCRF-CEM leukemia, 95.4%. Moreover, the growth in the assay with MOLT-4 leukemia is 102%; in the assay on SK-OV-3 ovarian, 96.1%; with IGROV1 ovarian it was 103%; with HS 578T breast it was 99.2%; in the assay on BT-549 breast, 102%; in the assay on SW-620 colon it was 97.8%. Besides, the growth with HCT-116 colon was 102%.
On to `O=CN1N=C(c2ccccc2)CC1c1sc(N(CCCl)CCCl)nc1Cl` (centres undefined), for which the growth is 70.8% in the assay on NCI-H522 lung; 78.1% in the assay on K-562 leukemia; 96.5% with U251 CNS; 98.6% with LOX IMVI melanoma; 121% in the assay with TK-10 renal; 79.6% with CAKI-1 renal. For the same compound, the growth in the assay with CCRF-CEM leukemia is 104%; in the assay with MOLT-4 leukemia it was 85.6%; in the assay on SR leukemia it was 91.2%; with SK-OV-3 ovarian, 79.2%; in the assay on IGROV1 ovarian, 96%; with HS 578T breast, 90.2%. Moreover, the growth is 95.3% in the assay with BT-549 breast, 105% in the assay on SW-620 colon and 89.4% in the assay with HCT-116 colon.
On to `c1cnc2c(c1)ccc1ncccc12`, for which the growth is 93.8% with NCI-H522 lung; 110% in the assay on COLO 205 colon; 99.8% in the assay on K-562 leukemia; 105% in the assay on U251 CNS; 106% in the assay with LOX IMVI melanoma; 94.2% with EKVX NSCLC. The growth in the assay with TK-10 renal is 114%; in the assay with CAKI-1 renal, 91.7%; in the assay with CCRF-CEM leukemia, 95.6%; in the assay with MOLT-4 leukemia it was 100%; in the assay on SR leukemia, 110%; in the assay with SK-OV-3 ovarian, 104%. The growth in the assay with HS 578T breast is 159%; in the assay with BT-549 breast, 106%; with SW-620 colon, 144%; with HCT-116 colon, 89.8%.
For `CNC(=O)Oc1cccc(N(C)C)c1`, the growth with NCI-H522 lung was 89.1%; with K-562 leukemia it was 102%; in the assay on LOX IMVI melanoma it was 96.9%; with TK-10 renal, 108%; in the assay on CAKI-1 renal it was 91.6%; in the assay on MOLT-4 leukemia, 107%. Also, the growth in the assay on SR leukemia was 103%; in the assay with IGROV1 ovarian, 108%; with HS 578T breast, 108%; in the assay on BT-549 breast, 94.1%; with SW-620 colon it was 104%; with HCT-116 colon it was 113%.
As for `CC[C@@H](C)/C=C(C)/C=C/C(=O)c1c(O)c(-c2ccc(O)cc2)cn(O)c1=O`, the growth is 21.9% in the assay on NCI-H522 lung; 85.2% with COLO 205 colon; 12.1% with K-562 leukemia; 3.54% (active) with U251 CNS; 3.82% (active) with LOX IMVI melanoma; -0.798% (active) with EKVX NSCLC. Besides, the growth is 11.6% in the assay on TK-10 renal; -54.9% (active) with CAKI-1 renal; 9.47% (active) in the assay with CCRF-CEM leukemia; 17.8% in the assay with SK-OV-3 ovarian; 5.54% (active) in the assay on IGROV1 ovarian; 48% in the assay on HS 578T breast. Further, the growth is 18% in the assay on BT-549 breast and 16.7% in the assay on HCT-116 colon.
Regarding `N#C[Se]CCN1C(=O)C2C(C1=O)[C@H]1C=C[C@@H]2S1` (some centres undefined), the growth with HOP-92 NSCLC was -46.3% (active); in the assay with COLO 205 colon, 68.3%; in the assay with K-562 leukemia, 24.3%; in the assay on U251 CNS, -56.9% (active); in the assay on TK-10 renal it was -65.3% (active); in the assay on CAKI-1 renal, -98.7% (active). The growth in the assay on CCRF-CEM leukemia is 8.31% (active); in the assay on MOLT-4 leukemia it was 4.47% (active); in the assay with SR leukemia, 6.77% (active); with SK-OV-3 ovarian, 4.59% (active); in the assay with IGROV1 ovarian, -54.4% (active); in the assay with HS 578T breast, -10.3% (active). In addition, the growth is -81% (active) in the assay with BT-549 breast, 42.9% in the assay with SW-620 colon and -35.4% (active) with HCT-116 colon.
Regarding `O=C1NC(=S)NC(=O)C1=Cc1ccccc1`, the growth in the assay on NCI-H522 lung was 117%; in the assay with COLO 205 colon, 103%; in the assay with U251 CNS, 103%; in the assay with LOX IMVI melanoma, 85.1%; with EKVX NSCLC, 111%; in the assay on TK-10 renal, 182%. For the same compound, the growth was 95% in the assay on CAKI-1 renal; 115% in the assay with MOLT-4 leukemia; 121% in the assay with SR leukemia; 119% with IGROV1 ovarian; 95.9% in the assay on HS 578T breast; 96% in the assay with SW-620 colon.
Consider `CN1C(=O)NC(=O)C(N=Nc2ccc(Cl)cc2)C1=O` (centres undefined), for which the growth with NCI-H522 lung is 81.3%; in the assay with COLO 205 colon it was 137%; in the assay on K-562 leukemia it was 54.7%; with U251 CNS, 108%; with LOX IMVI melanoma it was 102%; in the assay on EKVX NSCLC, 96.3%. Also, the growth with TK-10 renal was 101%; in the assay on CCRF-CEM leukemia, 106%; in the assay with MOLT-4 leukemia, 96%; in the assay with SR leukemia, 100%; with SK-OV-3 ovarian, 120%; in the assay on IGROV1 ovarian, 129%. The growth is 114% in the assay with HS 578T breast, 80.3% with BT-549 breast and 106% in the assay on SW-620 colon.
Take `CC1(C)CC(=O)CC(C)(C)N1N=O`: the growth in the assay with COLO 205 colon is 96.2%; in the assay with K-562 leukemia, 111%; in the assay on U251 CNS, 118%; in the assay with LOX IMVI melanoma it was 97.1%; in the assay on EKVX NSCLC it was 112%; in the assay on TK-10 renal it was 91.8%. Also, the growth was 99.9% with CAKI-1 renal; 101% in the assay on MOLT-4 leukemia; 109% in the assay on SR leukemia; 105% with SK-OV-3 ovarian; 122% in the assay on IGROV1 ovarian; 96.3% in the assay on HCT-116 colon.
As to `C[C@@H]1O[C@@H](O[C@H]2CC[C@@]3(C)[C@H](CCC4[C@@H]3C(O)C[C@]3(C)[C@@H](c5ccc(=O)oc5)CC[C@]43O)C2)[C@H](O)[C@H](O)[C@H]1O` (some centres undefined), the growth was -87% (active) with NCI-H522 lung; -97.9% (active) in the assay on U251 CNS; -58.3% (active) in the assay on EKVX NSCLC; -68.7% (active) with CAKI-1 renal; -95.6% (active) in the assay with SK-OV-3 ovarian; -62.9% (active) in the assay with IGROV1 ovarian. The growth was -9.52% (active) in the assay on HS 578T breast, -89.9% (active) in the assay with BT-549 breast, -79% (active) in the assay with SW-620 colon and -79.9% (active) in the assay with HCT-116 colon.

The record behind these values is PubChem BioAssay (NCI).
